The source of these data is PubChem BioAssay (NCI).

Each structure is given as a SMILES string. About 83,000 compounds went through this panel and 20% of them were active in at least one assay; those are over-represented in the sample as a whole.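 Cell lines were cultured in 96-well plates, exposed to a single compound concentration, and assessed for percent growth 48 hours later.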 Values without a mark were called inactive. Active and inactive are the calls of the source. Rule for the calls: active = growth percent below 10; inactive = the rest.

Among the test systems are SR leukemia; RPMI-8226 leukemia; OVCAR-8 ovarian; OVCAR-5 ovarian; OVCAR-4 ovarian; SK-OV-3 ovarian; IGROV1 ovarian; OVCAR-3 ovarian; HS 578T breast; NCI/ADR-RES ovarian; T-47D breast; BT-549 breast; MDA-MB-435 melanoma; SW-620 colon; MCF7 breast; HCT-116 colon; HCC-2998 colon; KM12 colon.
Test in all cases: NCI-60 one-dose screen, 48 h (100 = growth as untreated, 0 = no growth, -100 = all killed)
Holding throughout (conditions): 10 µM unless noted

Regarding `CCCNNC(=O)c1ccc(-c2ccc(NC(=O)CCCCCCC(=O)N[C@H](C(=O)N3C[C@H](O)C[C@H]3C(=O)N[C@@H](C)c3ccc(-c4scnc4C)cc3)C(C)(C)C)cc2)cc1`, the growth in the experiment on SR leukemia is 17.9%; in the experiment on RPMI-8226 leukemia, 2.23% (active); in the experiment with OVCAR-8 ovarian it was 32.7%; in the experiment on OVCAR-5 ovarian, 27.3%; in the experiment on OVCAR-4 ovarian, 53.6%; in the experiment on SK-OV-3 ovarian it was 18.5%. Moreover, the growth in the experiment on IGROV1 ovarian was 25.5%; with OVCAR-3 ovarian, 30.2%; in the experiment on HS 578T breast it was 30.3%; in the experiment on NCI/ADR-RES ovarian it was 96.7%; in the experiment with T-47D breast, 9.23% (active); in the experiment on BT-549 breast, 50.5%. Also, the growth with MDA-MB-435 melanoma is 8.72% (active); with SW-620 colon, 12.1%; in the experiment with MCF7 breast it was 12%; in the experiment on HCT-116 colon, 7.95% (active); in the experiment on HCC-2998 colon, 19.4%; with KM12 colon it was 26.7%.

`O=S(=O)(NCCCNc1nccc(-c2[nH]c(-c3ccccc3)nc2-c2ccc(F)c(O)c2)n1)c1cccc(F)c1`: the growth in the experiment on SR leukemia is 36.7%; in the experiment on RPMI-8226 leukemia it was 45%; in the experiment with OVCAR-8 ovarian, 82%; in the experiment on OVCAR-5 ovarian, 147%; in the experiment with OVCAR-4 ovarian, 108%; in the experiment on SK-OV-3 ovarian it was 113%. The growth with IGROV1 ovarian is 105%; with OVCAR-3 ovarian it was 123%; with HS 578T breast it was 101%; in the experiment with NCI/ADR-RES ovarian, 103%; with T-47D breast, 73.4%; with BT-549 breast it was 96.4%. The growth with MDA-MB-435 melanoma is 38%; in the experiment on SW-620 colon it was 120%; with MCF7 breast it was 78.3%; in the experiment on HCT-116 colon it was 72.2%; in the experiment with HCC-2998 colon, 114%; in the experiment on KM12 colon it was 88.9%.

As to `CS(=O)(=O)c1ccc(/C(=N/N=C(N)N)c2ccc(F)cc2)cc1`, the growth with SR leukemia is 24.1%; with RPMI-8226 leukemia it was 91.4%; in the experiment with OVCAR-8 ovarian, 98.4%; in the experiment on OVCAR-5 ovarian it was 115%; in the experiment on OVCAR-4 ovarian, 101%; with SK-OV-3 ovarian, 108%. Also, the growth in the experiment on IGROV1 ovarian is 110%; in the experiment on OVCAR-3 ovarian, 95.6%; with HS 578T breast, 93.4%; in the experiment with NCI/ADR-RES ovarian it was 95.7%; with T-47D breast it was 94.4%; in the experiment with BT-549 breast it was 98%. The growth in the experiment on MDA-MB-435 melanoma was 11.4%; with SW-620 colon it was 59.9%; in the experiment with MCF7 breast, 15.1%; with HCT-116 colon, 33.7%; with HCC-2998 colon, 90.3%; with KM12 colon it was 58.2%.

In the case of `CC(Nc1ncnc2ccc(-c3cnc(N)nc3)cc12)c1ccccc1` (centres undefined), the growth with SR leukemia was 15.1%; in the experiment on RPMI-8226 leukemia it was 28.2%; with OVCAR-8 ovarian it was 48%; in the experiment with OVCAR-5 ovarian it was 28.7%; with OVCAR-4 ovarian it was 39.7%; with SK-OV-3 ovarian, 27.3%. The growth with IGROV1 ovarian is -13.4% (active); with OVCAR-3 ovarian it was 43.8%; in the experiment on HS 578T breast, 5.98% (active); in the experiment with NCI/ADR-RES ovarian it was 53%; with T-47D breast it was 12.2%; in the experiment on BT-549 breast, 19.9%. Further, the growth in the experiment on MDA-MB-435 melanoma is 50.4%; in the experiment with SW-620 colon, 67.4%; in the experiment with MCF7 breast it was 18.5%; with HCT-116 colon it was 33%; in the experiment on HCC-2998 colon, 43%; in the experiment on KM12 colon, 54.7%.

In the case of `CC(Nc1ncnc2ccc(-c3cnc4cnccn34)cc12)c1ccccc1` (centres undefined), the growth was 38.9% with SR leukemia; 46.6% with RPMI-8226 leukemia; 59.7% with OVCAR-8 ovarian; 68.2% with OVCAR-5 ovarian; 41.4% in the experiment on OVCAR-4 ovarian; 60.6% in the experiment on SK-OV-3 ovarian. For the same compound, the growth with IGROV1 ovarian is 5.93% (active); with OVCAR-3 ovarian it was 67.5%; in the experiment on HS 578T breast, 63.1%; with NCI/ADR-RES ovarian, 52.6%; in the experiment on T-47D breast, 17.5%; with BT-549 breast it was 47.9%. The growth was 69.1% in the experiment with MDA-MB-435 melanoma; 85.7% in the experiment on SW-620 colon; 33.5% in the experiment with MCF7 breast; 72.3% in the experiment with HCT-116 colon; 80.7% in the experiment on HCC-2998 colon; 41.6% with KM12 colon.

Turning to `CCOC(=O)C1=C(C)NC(C)=C(C(=O)OC(C)C)C1c1cccc(C#N)c1` (centres undefined), the growth in the experiment with SR leukemia is 90.9%; with RPMI-8226 leukemia it was 108%; in the experiment with OVCAR-8 ovarian, 103%; with OVCAR-5 ovarian, 99.1%; in the experiment with OVCAR-4 ovarian, 104%; with SK-OV-3 ovarian, 132%. For the same compound, the growth is 103% in the experiment with IGROV1 ovarian; 105% with OVCAR-3 ovarian; 98% with HS 578T breast; 95% with NCI/ADR-RES ovarian; 95.1% in the experiment with T-47D breast; 126% with BT-549 breast. In addition, the growth with MDA-MB-435 melanoma is 104%; with SW-620 colon it was 99.2%; in the experiment on MCF7 breast, 94.5%; in the experiment with HCT-116 colon, 94%; with HCC-2998 colon, 104%; with KM12 colon, 98%.

Turning to `COc1ccc2[nH]cc(/C=N/Nc3ccnc4cc(Cl)ccc34)c2c1`, the growth is -27.1% (active) in the experiment on SR leukemia; -62.8% (active) in the experiment with RPMI-8226 leukemia; -70% (active) in the experiment on OVCAR-8 ovarian; -100% (active) with OVCAR-5 ovarian; -100% (active) with OVCAR-4 ovarian; -95.6% (active) in the experiment with SK-OV-3 ovarian. Also, the growth in the experiment with IGROV1 ovarian was -94.6% (active); in the experiment on OVCAR-3 ovarian, -82.1% (active); with HS 578T breast it was -49.6% (active); in the experiment with NCI/ADR-RES ovarian, -60.4% (active); in the experiment with T-47D breast, -53.6% (active); in the experiment on BT-549 breast it was -91.8% (active). The growth in the experiment with MDA-MB-435 melanoma is -90.8% (active); with SW-620 colon it was -71.8% (active); in the experiment with MCF7 breast, -69.1% (active); with HCT-116 colon it was -50.5% (active); in the experiment with HCC-2998 colon it was -89.4% (active); in the experiment with KM12 colon, -78% (active).

As to `N#Cc1c(-c2cccs2)cc(-c2cnccn2)nc1SCC(=O)N/N=C/c1cccs1`, the growth with SR leukemia is 74.7%; in the experiment with RPMI-8226 leukemia, 25.1%; with OVCAR-8 ovarian, 56.3%; with OVCAR-5 ovarian, 82.8%; in the experiment on OVCAR-4 ovarian it was 72.1%; in the experiment with SK-OV-3 ovarian, 56.5%. Also, the growth was 74.6% in the experiment on IGROV1 ovarian; 62.3% in the experiment with OVCAR-3 ovarian; 58.7% in the experiment on HS 578T breast; 52.9% in the experiment with NCI/ADR-RES ovarian; 50.1% in the experiment with T-47D breast; 42.5% in the experiment on BT-549 breast. The growth in the experiment on MDA-MB-435 melanoma is 51%; in the experiment on SW-620 colon, 43.2%; in the experiment on MCF7 breast, 32.1%; with HCT-116 colon, 0.402% (active); in the experiment on HCC-2998 colon, 43.1%; in the experiment on KM12 colon, 47.6%.
